# Data as given in PubChem BioAssay.
# “And” between values parts separate entries of the source, which are not always exact repeats. Equal values may be shown once. Results filed as inconclusive are left out. The source made the active and inactive calls. Rule as the data show it, unless noted: active = inhibition above about 80%; inactive = the rest.
# Tests used:
# [1] = viability loss in pontine glioma line – cell-based, SU-DIPG-XVII, MIPE5.0, CellTiter-Glo, qHTS, dose response (AID 1347060; cut-off not given, nearly all actives have AC50 up to about 26 µM); conditions: CellTiter-Glo ATP luminescence
# [2] = viability loss in pontine glioma line – cell-based, SU-DIPG-XIII, MIPE4.0, CellTiter-Glo, qHTS, dose response (AID 1347061; cut-off not given, nearly all actives have AC50 up to about 37 µM;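 also: cells exposed to compound for 48 hours before readout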); conditions: CellTiter-Glo ATP luminescence
# [3] = viability loss in pontine glioma line – cell-based, JHH-DIPG-1, MIPE4.0, CellTiter-Glo, qHTS, dose response (AID 1347062; cut-off not given, nearly all actives have AC50 up to about 27 µM;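 as to AC50: cells exposed to compound for two days before readout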); conditions: JHH-DIPG-1 viability, CellTiter-Glo ATP luminescence
# [4] = viability loss in pontine glioma line – cell-based, SU-DIPG-IV, MIPE4.0, CellTiter-Glo, qHTS, dose response (AID 1347063; cut-off not given, nearly all actives have AC50 up to about 30 µM;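 also: compound exposure lasted 48 hours before the viability readout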); conditions: CellTiter-Glo ATP luminescence
# [5] = viability loss in pontine glioma line – cell-based, SU-DIPG-XIII, MIPE5.0, CellTiter-Glo, qHTS, dose response (AID 1347064; cut-off not given, nearly all actives have AC50 up to about 23 µM); conditions: CellTiter-Glo ATP luminescence
# [6] = growth inhibition of DIPG cells – cell-based, MIPE4.0 library, CellTiter-Glo luminescence, qHTS (AID 1347066; cut-off not given, nearly all actives have AC50 up to about 30 µM;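 also: cells exposed to compound for 48 hours before readout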); conditions: SU-DIPG-VI viability, CellTiter-Glo ATP luminescence
# [7] = JHH-DIPG-1 glioma cell viability, MIPE5.0 library, CellTiter-Glo luminescence, qHTS (AID 1347067; cut-off not given, nearly all actives have AC50 up to about 26 µM;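 also: cells exposed to compound for 48 hours before readout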); conditions: JHH-DIPG-1 glioma viability, CellTiter-Glo ATP luminescence
# [8] = growth inhibition of DIPG cells – cell-based, MIPE5.0 library, qHTS (AID 1347068; cut-off not given, nearly all actives have IC50 up to about 30 µM); conditions: SU-DIPG-XXV viability
# [9] = growth inhibition, single agent or in combination, cell-based, chromothripsis tumors, cisplatin or BGB combos (AID 1671449); conditions: LFS_MB_P medulloblastoma cells;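 also: cells exposed for 96 hours; 0% = vehicle DMSO and 100% = killing by high DMSO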
# [10] = growth inhibition, single agent and combos, cell-based, chromothripsis tumors, cisplatin or BGB combos (AID 1671450); conditions: HDN33 neuroblastoma cells, stronger effect = higher value;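 also: cells exposed to compound for four days; 0% = vehicle DMSO and 100% = cell killing by high DMSO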
# [11] = growth inhibition, single agents and combos, ICB984, cell-based, cisplatin or BGB combos, synergistic combos for chromothripsis tumors (AID 1671451; call rule not given here;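 also: cells exposed for 96 hours before readout; 0% = vehicle DMSO and 100% = killing by high DMSO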); conditions: ICB984 medulloblastoma cells, drug combinations, stronger effect = higher value
# [12] = growth inhibition, single agents and combos, LFS_MB_1R, cell-based, cisplatin or BGB combos, synergistic combos for chromothripsis tumors (AID 1671452); conditions: LFS_MB_1R medulloblastoma cells, stronger effect = higher value;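 also: cells exposed for 96 hours before readout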
# [13] = growth inhibition, single agents and combos, HTB85, cell-based, BGB or cisplatin IC20 combos, synergistic combos for chromothripsis tumors (AID 1671453); conditions: HTB85 osteosarcoma cells, drug combinations, stronger effect = higher value;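 also: cells exposed for 96 hours before readout; 0% = vehicle DMSO and 100% = high DMSO killing control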
# [14] = growth inhibition, single agents and combos, CRL2098, cell-based, BGB or cisplatin IC20 combos, synergistic combos for chromothripsis tumors (AID 1671454); conditions: CRL2098 osteosarcoma cells, drug combinations, stronger effect = higher value;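 also: cells exposed for 96 h before readout; 0% = vehicle DMSO and 100% = killing by high DMSO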
# [15] = growth inhibition, single agents and combos, HD-MB03, cell-based, BGB or cisplatin IC20 combos, synergistic combos for chromothripsis tumors (AID 1671455; in the data active = inhibition above about 83%;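 also: 0% = vehicle DMSO and 100% = high DMSO as cytotoxic control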); conditions: HD-MB03 medulloblastoma cells, stronger effect = higher value
# [16] = growth inhibition, single agents and combos, UWB1.289, cell-based, BGB or cisplatin combos, synergistic combos for chromothripsis tumors (AID 1671456); conditions: UWB1.289 ovarian carcinoma cells, stronger effect = higher value;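 also: cells exposed to compound for four days; 0% = vehicle DMSO and 100% = killing by high DMSO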
# [17] = growth inhibition, single agents and combos, LFS_MB_2R, cell-based, cisplatin combos, synergistic combos for chromothripsis tumors (AID 1671457); conditions: LFS_MB_2R medulloblastoma cells, stronger effect = higher value;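 also: cells exposed to compound for four days before readout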
# [18] = growth inhibition, MDA-MB-436, cell-based, BGB or cisplatin combos, synergistic combos for chromothripsis tumors (AID 1671458; call rule not given here;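 also: cells exposed for 96 hours; 0% = vehicle DMSO and 100% = killing by high DMSO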); conditions: MDA-MB-436 breast carcinoma growth inhibition, drug combinations, stronger effect = higher value
# [19] = UWB1.289_BRCA1 ovarian cancer growth, cell-based, BGB or cisplatin combinations (AID 1671459); conditions: UWB1.289 BRCA1 ovarian carcinoma, drug combinations, stronger effect = higher value
# [20] = drug combination toxicity in non-malignant astrocytes – cell-based, BGB or cisplatin IC20 combos, cytotoxicity control for chromothriptic childhood tumor combination screen (AID 1671460); conditions: Human astrocytes, viability inhibition, drug combinations, at 0.5 µM, stronger effect = higher value;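 also: cells exposed to compounds for 96 hours before viability readout; 0% = vehicle and 100% = killing control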
# [21] = BT084 cell growth, single and combined drugs, ICGC_MB145, cisplatin and BGB IC40 combos (AID 1671461); conditions: BT084 medulloblastoma cells, drug combinations, stronger effect = higher value;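 also: cells exposed to drugs for 96 hours; 0% = vehicle DMSO and 100% = high DMSO full killing control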
# [22] = RCMB18 cell growth, single agent and combined, cisplatin and BGB IC40 combos (AID 1671462); conditions: RCMB18 medulloblastoma cells, stronger effect = higher value;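 also: cells exposed to compound for four days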
# [23] = CRL1545 cell growth, single agent and combined, cisplatin and BGB IC20 combos (AID 1671464); conditions: CRL1545 osteosarcoma cells, stronger effect = higher value;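 also: cells exposed to compound for 96 hours before readout; 0% = vehicle DMSO and 100% = high DMSO killing control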
# [24] = compounds altering circadian rhythm period length – cell-based, LOPAC library, luminescence reporter (AID 2774; call rule not given here;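 also: values are relative to mean of DMSO wells on each plate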); conditions: circadian reporter cells, at 7 µM, actives lie on both sides
# [25] = test system: Hepatitis C virus NS3 helicase; assay: blockers of NS3h binding to ssDNA – biochemical, fluorescence polarization, LOPAC1280 library, primary screen (AID 687035; in the data active = inhibition above about 37%); conditions: Purified HCV NS3 helicase, Cy5-dT15 ssDNA binding fluorescence polarization; stronger effect = higher value; concentration not given here
# [26] = compounds altering Cy5-DNA-NS3h complex signal – biochemical, LOPAC1280, artefact control for HCV NS3 helicase inhibitor project (AID 687037; call rule not given here); conditions: Cy5-DNA-NS3h complex fluorescence interference counterscreen
# [27] = test system: Aerobactin synthetase IucA (Klebsiella pneumoniae, hypervirulent); assay: biochemical IucA inhibition screen of LOPAC library by absorbance (AID 1346212; call rule not given here;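 also: 100% = no compound wells and 0% = no enzyme wells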); conditions: IucA enzyme assay, absorbance (OD) readout; stronger effect = lower value;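 tested at 8 µM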
# [28] = liver-stage malaria parasite load reduction – cell-based, known kinase inhibitor set, luminescence, hepatoma host viability (AID 624392; call rule not given here;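 also: infected cells incubated roughly two days before readout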); conditions: Plasmodium liver stage in hepatoma cells, luciferase luminescence, concentration not given here; liver cell % of control: measured here: host liver cell viability; parasite % of control: stronger effect = lower value
# [29] = viability loss in pontine glioma line – cell-based, SU-DIPG-XXV, MIPE5.0, CellTiter-Glo, qHTS, dose response (AID 1347065; cut-off not given, nearly all actives have AC50 up to about 26 µM;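 also: cells exposed to compound for 48 hours before ATP readout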); conditions: CellTiter-Glo ATP luminescence
# [30] = compounds altering HSF1 focus formation in cells – imaging, Selleck Cancer Library (AID 1347162; in the data active = plate-normalised HSF1 focus index below about 0.46); conditions: human cells, HSF1 nuclear foci imaging, at 10 µM; SSMD: measured here: HSF1 foci SSMD mean; cell count: measured here: cell number; plate-normalised HSF1 focus index: stronger effect = lower value
# [31] = measured here: combination with BGB IC40, at 0.05 µM
# [32] = measured here: with BGB IC20 combination, at 0.5 µM
# [33] = measured here: with cisplatin IC20 combination, at 0.5 µM
# [34] = measured here: combination with cisplatin, at 0.5 µM
# [35] = measured here: combination with cisplatin, at 5 µM
smiles,measurement,setting,value
CN(C)NC(=O)CCC(=O)O,outcome,[1],inactive
same,outcome,[2],inactive
same,outcome,[3],inactive
same,outcome,[4],inactive
same,outcome,[5],inactive
same,outcome,[6],inactive
same,outcome,[7],inactive
same,outcome,[8],inactive
same,inhibition,"[9]; at 0.5 µM, stronger effect = higher value",-0.95% (inactive)
same,inhibition,"[9]; measured here: combination with BGB IC20, at 0.005 µM",-31%
same,inhibition,"[9]; measured here: combination with BGB IC40, at 0.005 µM",-30.2%
same,inhibition,[9]; [31],-24.7%
same,inhibition,"[9]; measured here: combination with cisplatin, at 0.5 µM, stronger effect = higher value",2.21%
same,inhibition,"[9]; measured here: combination with cisplatin, at 5 µM, stronger effect = higher value",-34.9%
same,inhibition,"[10]; BGB combo, at 5 µM",-23.5%
same,inhibition,[10]; at 0.5 µM,-21.4% (inactive)
same,inhibition,"[10]; cisplatin combo, at 5 µM",-14%
same,inhibition,[10]; [32],-37.1%
same,inhibition,[10]; [33],-10.8%
same,inhibition,"[10]; single agent, at 5 µM",-11.1%
same,inhibition,"[11]; BGB IC20 combo, at 0.005 µM",-38.4%
same,inhibition,"[11]; BGB IC40 combo, at 0.005 µM",-26.9%
same,inhibition,"[11]; BGB IC40 combo, at 0.05 µM",-23.3%
same,inhibition,[11]; at 0.5 µM,-22.7% (inactive)
same,inhibition,"[11]; cisplatin combo, at 0.05 µM",-27.8%
same,inhibition,"[11]; cisplatin combo, at 0.5 µM",-26.2%
same,inhibition,"[11]; cisplatin combo, at 5 µM",-3.89%
same,inhibition,"[11]; measured here: 5 uM single agent, at 5 µM",-1.92%
same,inhibition,[12]; at 0.5 µM,-2.69% (inactive)
same,inhibition,[12]; [31],-23.8%
same,inhibition,[12]; [34],18.7%
same,inhibition,[12]; [35],-7.99%
same,inhibition,[13]; at 0.5 µM,-8.01% (inactive)
same,inhibition,"[13]; measured here: with BGB IC20, at 0.5 µM",-17.1%
same,inhibition,"[13]; measured here: with BGB IC20, at 5 µM",-18.2%
same,inhibition,"[13]; measured here: with cisplatin IC20, at 0.5 µM",10.6%
same,inhibition,"[13]; measured here: with cisplatin IC20, at 5 µM",-1.55%
same,inhibition,"[13]; single agent, at 5 µM",-16.5%
same,inhibition,[14]; at 0.5 µM,-47.3% (inactive)
same,inhibition,"[14]; measured here: combination with BGB at IC20, at 0.5 µM",-35.5%
same,inhibition,"[14]; measured here: combination with cisplatin at IC20, at 0.5 µM",-70.4%
same,inhibition,[15]; at 0.5 µM,-8.93% (inactive)
same,inhibition,"[15]; measured here: combo with BGB at IC20, at 0.5 µM",-16.7%
same,inhibition,"[15]; measured here: combo with cisplatin at IC20, at 0.5 µM",-5.27%
same,inhibition,[16]; at 0.5 µM,-6.42% (inactive)
same,inhibition,"[16]; measured here: inhibition with BGB combination, at 0.05 µM",-16.9%
same,inhibition,"[16]; measured here: inhibition with cisplatin combination, at 0.05 µM",-15.9%
same,inhibition,[17]; at 0.5 µM,-22.3% (inactive)
same,inhibition,[17]; [34],-20.6%
same,inhibition,[17]; [35],-15.1%
same,inhibition,[18]; at 0.5 µM,-23% (inactive)
same,inhibition,"[18]; measured here: BGB combination, at 0.5 µM",-22.6%
same,inhibition,"[18]; measured here: BGB combination, at 5 µM",-35.6%
same,inhibition,"[18]; measured here: cisplatin combination, at 0.5 µM",-26.7%
same,inhibition,"[18]; measured here: cisplatin combination, at 5 µM",-43.4%
same,inhibition,"[19]; BGB combination, concentration series, at 5 µM",-16%
same,inhibition,[19]; at 0.5 µM,-15.1% (inactive)
same,inhibition,"[19]; cisplatin combination, concentration series, at 5 µM",-31.4%
same,inhibition,[20],-16.7% (inactive)
same,inhibition,[20]; measured here: combo with BGB IC20,-24.5%
same,inhibition,[20]; measured here: combo with cisplatin IC20,-4.55%
same,inhibition,[21]; at 0.5 µM,-3.48% (inactive)
same,inhibition,"[21]; cisplatin combination, at 0.5 µM",-21.4%
same,inhibition,"[21]; cisplatin combination, at 5 µM",-13.9%
same,inhibition,"[21]; measured here: BGB IC40 combination 0.05 uM, at 0.05 µM",-20.2%
same,inhibition,"[21]; single agent, at 5 µM",-16.7%
same,inhibition,[22]; at 0.5 µM,-11.5% (inactive)
same,inhibition,"[22]; cisplatin combo, at 5 µM",1.98%
same,inhibition,"[22]; measured here: BGB IC40 combination, at 0.05 µM",-3.93%
same,inhibition,[22]; [34],15.6%
same,inhibition,"[22]; single agent, at 5 µM",-10.2%
same,inhibition,[23]; at 0.5 µM,-22.5% (inactive)
same,inhibition,[23]; [32],-20%
same,inhibition,[23]; [33],-25.8%
same,inhibition,"[23]; single agent, at 0.05 µM",-6.7%
same,inhibition,"[23]; single agent, at 5 µM",-28%
CC12CCC3C(CCC4=C(O)C(=O)CCC43C)C1CCC2=O (stereo not drawn),period change,[24],-0.08 h (inactive)
same,inhibition,[25],-3% (inactive)
same,fluorescence ratio (interference),[26],1 (inactive)
same,remaining activity,[27],113% (inactive)
Cc1ccccc1-n1c(Cn2cnc3c(N)ncnc32)nc2cccc(C)c2c1=O,liver cell % of control,[28],91.8% and 81.8% and 99.4%
same,parasite % of control,[28],49.6% (inactive) and 56.6% (inactive) and 61.4% (inactive)
same,outcome,[1],inactive
same,AC50,[2],4180 nM (active)
same,AC50,[3],1320 nM (active)
same,AC50,[4],105 nM (active)
same,outcome,[5],inactive
same,outcome,[29],inactive
same,AC50,[6],743 nM (active)
same,outcome,[7],inactive
same,outcome,[8],inactive
same,SSMD,[30],2.3
same,cell count,[30],6650
same,plate-normalised HSF1 focus index,[30],1.12 (inactive)
CC(C)[C@H]1C(=O)N[C@H](CO)Cc2c[nH]c3cccc(c23)N1C,outcome,[1],inactive
same,outcome,[2],inactive
same,outcome,[6],inactive
same,outcome,[8],inactive
